Laboratory results from PubChem BioAssay AID1458 (National Center for Advancing Translational Sciences (NCATS), 2008).
Out of some 210,000 compounds screened, about 5,900 (2.8%) were called active. Roughly 5% stayed inconclusive and do not appear here. Calls come from the whole dose curve; as a rule, active = well fitted activation curve with a large enough effect; inconclusive = small, poorly fitted or top-dose-only effect; inactive = no such curve, though single readings can be large or run the other way. The full list was thinned out, with actives kept by preference.

assay: qHTS Assay for Enhancers of SMN2 Splice Variant Expression; settings: HEK293 SMN2-luciferase splicing reporter, luminescence, 30-36 h; series mostly up to 46.1 µM; activity change, positive = activation: at the top concentration; note: nearly all actives have a fitted effect of over 55% in size; for activity change, positive = activation: % of control where 0% means no effect
Procedure, shortened: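 HEK293 cells carry an SMN2 […]–luciferase reporter in which exon 7 inclusion puts luciferase in frame. Cells were plated 10-12 h before compound addition, then incubated 30-36 h at 37C. ONE-Glo luminescence was read; sodium butyrate at 4.5 mM final served as control.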
Potency is the fitted concentration of half-maximal effect.

Activity change, positive = activation, inactive:
COc1cccc(C(=O)Nc2ccc(NC(=O)c3ccco3)cn2)c1 -2.24%
CCC(C)[C@@H](N)C(=O)O (stereo not given in full) 0.053%
COc1cccc2sc(N(CCCN(C)C)C(=O)C(c3ccccc3)c3ccccc3)nc12 -9.4%
Cc1cc(NC(=O)C2CCC(CNS(=O)(=O)c3ccc(Br)s3)CC2)ccc1Br (stereo not given) -18.2%
COc1ccc(C(=O)CSc2nnc(-c3ccco3)o2)cc1 0.989%
CCCCNC(=O)c1cc(-c2ccc(Cl)c(Cl)c2)on1 3.08%
CCN(CC)S(=O)(=O)c1ccc2c(c1)N(CC(=O)NCc1ccccc1)C(=O)CS2 13.4%
Cc1ccccc1OCC(=O)Nc1c(C(=O)Nc2ccccc2F)oc2ccccc12 13.5%
COc1ccc(/C=C/C(=O)Nc2ccc3c(c2)OCCO3)cc1OC -4.17%
N#C/C(=C\c1cccc(F)c1)c1nc(-c2cc3c(ccc4ccccc43)oc2=O)cs1 8.31%
CCN(CCCNC(=O)c1cc(Nc2ccc(OC)cc2)nc2ccccc12)c1cccc(C)c1 -7.3%
COc1ccc(-c2noc(CSc3nc4ccc(C)cc4[nH]3)n2)cc1 -46.7%
COc1ccc(-n2c(=O)c3sc4ccccc4c3n(CC(=O)Nc3cccc(C)c3)c2=O)cc1 13.3%
CCCCNC(=O)c1ccc2c(c1)NC(=O)C(C(C)C)N2 (stereo not given) -6.9%
COc1cccc(NC(=O)N2CCN(C(=O)c3nsc4ccccc34)CC2)c1 -19.1%
Cc1ccc(Cn2c(C)c3cnn(CC(=O)NCc4ccccc4)c(=O)c3c2C)cc1 -1.41%
Cc1ccccc1C(=O)Nc1sc2c(c1C(=O)N1CCC(C)CC1)CCCC2 -1.84%
Cc1ccc2nc(-c3ccccc3)cc(C(=O)O)c2c1 -16.5%
NC1=NC(c2cc(F)cc(F)c2)n2c(nc3ccccc32)N1 (stereo not given) 2.06%
COc1cc(OC)c(C(=O)Nc2ccc(N(C)C)cc2)cc1OC -2.79%
Cc1cccc(CSc2nc3ccncc3n2CC(=O)N(C)C2CCCCC2)c1 3.04%
O=C(NCC1CCC(C(=O)O)CC1)OCc1ccccc1 (stereo not given) -2.66%
COc1cc2ccccc2cc1C(=O)Nc1cccc(-c2nc3ccccc3o2)c1 -1.36%
CCOC(=O)c1ccc(N2C(=O)c3[nH]nc(-c4ccccc4)c3C2c2ccc(C(C)C)cc2)cc1 (stereo not given) -15.6%
COc1ccccc1NC(=O)c1oc2ccccc2c1NC(=O)C(C)C -16.2%
CC(C)N1CCC(NC(=O)Nc2ccccc2)CC1 -0.391%
COc1ccc(N/N=C2/CCCCC2=O)cc1 18.6%
CCc1cccc(C)c1Nc1c(-c2ccc(N(C)C)cc2)nc2ncccn12 26%
COc1ccccc1CNC(=O)c1cc(=O)c2ccccc2o1 -23.9%
COc1cccc(Cn2c(SCc3ccc(C(=O)N4CCC(C)CC4)cc3)nc3ccncc32)c1 -57.7%
O=C(CCN1C(=O)c2ccncc2C1=O)Nc1ccc2c(c1)OCCO2 0.0698%
CCN1CCN(Cc2c(O)ccc3oc(C)c(C(=O)Nc4ccc(C)cc4C)c23)CC1 7.3%
Cc1nnc(NCc2ccccc2)c2c1nnn2Cc1ccc(F)cc1 -3.87%
Cn1c(=O)c2sccc2n2c(CCC(=O)NCc3ccccc3Cl)nnc12 1.76%
COc1ccc(Cl)cc1NC(=O)c1sc2nc3c(cc2c1N)CN(C)CC3 9.66%
O=C(/C=C\NCC(=O)c1ccccc1)c1ccccc1 -5.93%
COc1cc(C(=O)N(Cc2ccc(C(C)C)cc2)C2CCS(=O)(=O)C2)cc(OC)c1OC (stereo not given) -5.52%
Cc1ccc(-c2cc(N)n(Cc3cccc(Cl)c3)n2)cc1 -34%
Cc1ccc(C(=O)NCCNC(=O)c2ccccc2)cc1 6.08%
O=C(NCc1ccco1)c1cccn2c(=O)c3c4c(sc3nc12)CCCC4 -28.6%
O=C(Nc1nc2ccc(F)cc2s1)c1nc(SCc2ccccc2F)ncc1Cl 3.21%
COc1ccc(CC(=O)c2ccc(O)cc2O)cc1OC 19.7%
O=C(Cn1c(=O)n(-c2ccc(F)cc2)c(=O)c2sccc21)Nc1cccc(C(F)(F)F)c1 -1.67%
CCOc1ccc(-c2cc3nc(C4CCN(C(=O)OC(C)(C)C)CC4)c(C(=O)Nc4ccc(C(=O)OC)cc4)cn3n2)cc1 -1.9%
CCOC(=O)c1ccccc1NC(=O)c1nn(-c2ccc(OC)c(Cl)c2)c(=O)c2c1c1ccccc1n2C -6.12%
COc1ccccc1OCCNC(=O)c1cc([N+](=O)[O-])cc([N+](=O)[O-])c1 5.17%
Cc1cccc(N2CCN(C(=O)c3ccc4c(c3)CCN4S(=O)(=O)c3ccccc3)CC2)c1C -31.7%
Cc1ccc(C)c(Nc2nnc(-c3ccc(C)c(S(=O)(=O)N4CCCCC4)c3)c3ccccc23)c1 -14.7%
COc1ccc(/C=N/S(=O)(=O)c2ccccc2)cc1OC 3.61%
COC(=O)c1ccccc1NS(=O)(=O)c1ccc2c(c1)CCCN2C(C)=O -4.36%
CCC(=O)N1N=C(c2ccc(OC)cc2)CC1c1cn(-c2ccccc2)nc1-c1cccs1 (stereo not given) -8.72%
O=C(Nc1cccc([N+](=O)[O-])c1)c1ccc2c(c1)OCO2 29.6%

Potency, active:
COc1ccc(Nc2ncc(F)c(N3CCOCC3)n2)cc1 10 µM
CCOc1ccc2nc(N3CCCC(C(=O)Nc4cc(C)ccc4C)C3)sc2c1 (stereo not given) 14.1 µM
Cc1cccc(NC(=O)/C=C/c2ccc3c(c2)OCO3)n1 2.24 µM
Cc1csc(NC(=O)Nc2ccccc2[N+](=O)[O-])n1 5.62 µM
S=C(NCCc1ccccc1)N1CCCCC1 11.2 µM
Cc1ccc(NC(=O)NC(=O)N(C2CCCCC2)S(=O)(=O)c2ccccc2)cc1 7.94 µM
CC(=O)Nc1cccc(-c2csc(Nc3cccc(C)n3)n2)c1 10 µM
CC(C)CNC(=O)C(=O)Nc1ccc(N(C)C)cc1 11.2 µM
COc1ccc(OCc2cccc(C(=O)N3CCCC3)c2)cc1 2.51 µM
CCCOc1ccccc1-c1nc(SCCC(=O)O)n[nH]1 7.08 µM
COc1ccc(NC(=O)c2ccc(OC)cc2)cc1 11.2 µM
CN1CCN(c2ccc(NC(=O)c3ccc4c(c3)OCCO4)cc2Cl)CC1 14.1 µM

Potency, inactive:
O=C(Nc1nc(-c2ccncc2)cs1)C1COc2ccccc2O1 (stereo not given)
